Source: ChEMBL document CHEMBL3988442, “University of Dundee, Small-Polar-MMV Screening Library” (2021)
In all, about 48,000 compounds went through this assay and about 13,000 (27%) showed an effect of 50% or more. The list shows a part of the results.

test system: Wolbachia pipientis; test: Anti-Wolbachia Cell-Based Screen; format: functional; design: scale not given: in the data most compounds retested in dose-response had high values; details: 5 µM

SMILES	Percent Effect
CC(=O)NC[C@H]1C[C@@H]2CCN1C[C@@H]2c1cc(-c2cccs2)nn1C	-4.622%
Cc1ncc2c(c1CNC(=O)C1(C)CCCCO1)CCNC2 (configuration not stated)	13.24%
Cc1nc(CN2CCC23CCN(C(=O)c2ccncc2)CC3)cs1	-6.735%
O=C(C1CCOCC1)N1C[C@H]2CC[C@@H]1CN(Cc1ccncc1)C2	9.375%
O=C(O)C(F)(F)F.c1cnc(N2CCOCC3(CN(Cc4nccs4)CCO3)C2)nc1 (configuration not stated)	8.217%
Cc1ccc(CN2CC[C@@H]3[C@@H]2CCN3C(=O)Cc2cccs2)o1.O=C(O)C(F)(F)F	90.39%
CN(Cc1ccccc1)c1ncccc1CNC1CN2CCC1CC2 (configuration not stated)	-8.195%
CC(C)CNC(=O)[C@H]1C[C@@H]2CN(Cc3cccnc3)C[C@H]1O2.O=C(O)C(F)(F)F.O=C(O)C(F)(F)F	1.995%
c1cc(CN2CC[C@@H]3CN(c4cncnc4)C[C@@H]3C2)ccn1	100.2%
CNC(=O)CN1C(=O)CCC12CCCN(Cc1ccccn1)C2 (configuration not stated)	-6.812%
Cc1noc(C)c1CN1C(=O)[C@H]2CC[C@@H]1CN(Cc1nccs1)C2	-3.876%
O=C(O)C(F)(F)F.O=C(O)C(F)(F)F.O=C(O)C(F)(F)F.c1ccc(CN2CCOC3(CCN(c4ncccn4)CC3)C2)nc1	-2.349%
Cc1cc(C)c(CNc2ncnc3c2cnn3C)c(=O)[nH]1	-6.133%
Cc1cccc(CN2C[C@H](NS(C)(=O)=O)[C@@H]3OCCC[C@@H]32)n1.O=C(O)C(F)(F)F.O=C(O)C(F)(F)F	-8.995%
Cc1cc(N(C)C)nc(C2CCCNC2)n1.Cl (configuration not stated)	130.2%
CC(C)NC(=O)NC[C@H]1C[C@@H]2CCN1C[C@@H]2CN(C)c1ccccc1	-10.33%
CCN1CCC2(CC1)C(=O)Nc1ccc(C(=O)NC)cc12.O=C(O)C(F)(F)F	117.8%
Cc1cnc(N2CCC3(CC2)CN(Cc2cccs2)CCO3)nc1.O=C(O)C(F)(F)F.O=C(O)C(F)(F)F	102.1%
Cc1cc(C(=O)N2CCC3(CCN3Cc3ccc(F)cc3)C2)no1.O=C(O)C(F)(F)F (configuration not stated)	-18.68%
O=C(O)C(F)(F)F.O=C(O)C(F)(F)F.c1cncc(CO[C@H]2CN(Cc3ccco3)[C@@H]3COC[C@H]23)c1	97.44%
CCN(C)c1nccc(N2CCN[C@H]3CS(=O)(=O)C[C@H]32)n1	-8.792%
COCCNC(=O)[C@H]1C[C@@H]2CCN(Cc3ccncc3)C[C@H]2O1.O=C(O)C(F)(F)F.O=C(O)C(F)(F)F	99.07%
CC(C)c1cc(CN2CCNCC2)no1	116.8%
CCc1ocnc1C(=O)N1CCC2(CC1)OCC(C)O2 (configuration not stated)	-17.17%

SMILES	Percent Effect
Cc1noc(C)c1CN1C[C@@H]2CN(C(=O)c3cscn3)C[C@@H]2C1	-4.527%
O=C(O)C(F)(F)F.O=C(O)C(F)(F)F.O=C(O)C(F)(F)F.c1cncc(CN2CCN3C[C@H](Oc4cncnc4)C[C@H]3C2)c1	97.08%
CCC(CC)C(=O)N1CCOC2(CNC2)C1	-30.77%
O=C(O)C(F)(F)F.O=C(O)C(F)(F)F.c1ccc(CN2C[C@H]3CCC[C@@]3(COCC3CC3)C2)nc1	8.685%
Cc1noc(C)c1C(=O)N1CCOC2(COCCN(C(C)C)C2)C1.O=C(O)C(F)(F)F (configuration not stated)	90.48%
CC1CCN(CC(=O)N(Cc2ccccc2)Cc2nccs2)C1=O (configuration not stated)	108.7%
Cc1cccc(CN2CC[C@@H]3[C@@H]2CCN3Cc2cccs2)n1.O=C(O)C(F)(F)F.O=C(O)C(F)(F)F	102.2%
O=C(O)C(F)(F)F.O=C(O)C(F)(F)F.O=C([C@H]1CN(Cc2ccncc2)C[C@H]2OCC[C@@H]12)N1CCCCO1	11.08%
CCC[C@]12CN3C[C@](C)(CN(C1)C3c1[nH]c(=O)[nH]c(=O)c1C)C2=O (some centres not stated)	118.8%
Cc1nn(C)c2nc(N3CCCCC3c3cccnc3)sc12 (configuration not stated)	116.8%
COCCN1CCC12CCN(c1ncccn1)C2.O=C(O)C(F)(F)F (configuration not stated)	-0.9151%
COc1ccc(C2SCC(=O)Nc3ccsc32)cc1 (configuration not stated)	24.55%
COCCN1CCCC12CCN(c1ncccn1)CC2.O=C(O)C(F)(F)F	-7.716%
Cc1cc(CN2C[C@@H]3CCCO[C@@H]3[C@H](N(C)C(C)C)C2)no1.O=C(O)C(F)(F)F.O=C(O)C(F)(F)F	-6.146%
COc1ncccc1CN1C[C@@H]2OCCN(CCN(C)C)[C@@H]2C1.O=C(O)C(F)(F)F.O=C(O)C(F)(F)F.O=C(O)C(F)(F)F	17.28%
O=C(O)C(F)(F)F.O=C(O)C(F)(F)F.c1ccc(O[C@@H]2CC[C@H]3[C@H]2OCCN3CC2CCOCC2)nc1	-13.85%
O=C(C1CCCCC1)N1CCO[C@@H]2CNC[C@@H]21	-9.765%
COc1cc(N2CCN(CC3CC3)c3nc(C)ccc3C2)ncn1	95.93%
Cc1ccc2c(n1)N(C)CCN(Cc1cnn(C)c1)C2	75.85%
Cc1ccnc(OC[C@@]23CCO[C@@H]2CCN(C2CCC2)C3)n1.O=C(O)C(F)(F)F	-3.433%
CCc1nc(CN2CCN(C(=O)Cc3c(C)noc3C)CC2)cs1	0.6841%
Cc1cnc(N2CCC[C@@H]3CN(CC(=O)N(C)C)C[C@@H]32)nc1.O=C(O)C(F)(F)F.O=C(O)C(F)(F)F	-0.2022%
O=C(c1ccco1)N1CCO[C@@H]2CNC[C@@H]21	105.9%
